According to PubChem BioAssay (NCATS):
Values joined by “and” are separate entries in the source; they are usually repeats but may differ in a detail not shown here. Equal entries are not always repeated. Inconclusive results are not listed. Active and inactive are the calls of the source. Unless noted, calls come from the whole dose curve; as a rule, active = well fitted curve in the direction sought with a large enough effect; inconclusive = small, poorly fitted or top-dose-only effect, or another doubt; inactive = no such curve, though single readings can be large; an effect the other way counts as inactive or inconclusive.

Assays:
[1] = Cell Viability - H-4-II-E (AID 543);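 note: cells exposed to compound for 40 hours; % is set by controls: 0 for no effect and ±100 for the full control effect; nearly all actives have a fitted effect of over 35% in size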
Method in brief: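 AC50 from Hill-modelled qHTS concentration-response curves. H-4-II-E rat hepatoma cells in complete medium, 40 hr exposure at 37 °C, viability by CellTiter-Glo ATP luminescence.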

[2] = Cell Viability - LYMP2-001 (AID 921); note: nearly all actives have a fitted effect of over 70% in size; note: potency is the fitted concentration of half-maximal effect
Method in brief: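 qHTS, 1536-well; lymphoblastoid cells, 24 hr compound, 37 C; ATP by CellTiter-Glo, 30 min RT; luminescence; Hill-fit AC50.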

[3] = MultiTox-Fluor Cytotoxicity Assay - LYMP1-001 - Live Cells (AID 947);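 note: 0% = DMSO only and full inhibition = tetraoctylammonium bromide control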
[4] = Cell Viability - LYMP1-003 - Assay at 40 hr (AID 964); note: series mostly up to about 92 µM; % is set by controls: 0 for no effect and ±100 for the full control effect; nearly all actives have a fitted effect of over 60% in size
Method in brief: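 Acute toxicity is scored as a concentration-dependent loss of intracellular ATP in LYMP1-003 cells (2500/well, complete medium) after 40 hr at 37 C, measured by CellTiter-Glo luminescence; AC50 values derive from standard Hill modelling.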

[5] = Cell Viability - LYMP2-004 (AID 966);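 note: plate controls were DMSO only for no effect and tetraoctylammonium bromide control for full effect; nearly all actives have a fitted effect of over 65% in size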
Method in brief: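 Viable-cell number estimated from ATP luminescence (CellTiter-Glo) in 2500 human lymphoblastoid cells/well after 24 hr at 37 C with compound. AC50 fitted to the standard Hill equation.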

[6] = Cell Viability - LYMP2-005 (AID 967);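 note: series mostly up to about 92 µM; plate controls were DMSO only for no effect and 92 µM tetraoctylammonium bromide control for full effect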
Method in brief: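 qHTS viability screen in LYMP2-005 cells: 24 h at 37 C with compound, ATP luminescence via CellTiter-Glo, AC50 from Hill curves.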

[7] = Cell Viability - LYMP2-009 (AID 968);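 note: series mostly up to about 92 µM; 0% = DMSO alone and the full-kill end = tetraoctylammonium bromide at 92 µM; nearly all actives have a fitted effect of over 55% in size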
[8] = Cell Viability - LYMP2-017 (AID 972);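 note: series mostly up to about 92 µM; cells exposed to compound for 24 hours at 37 °C; % is set by controls: 0 for no effect and ±100 for the full control effect; nearly all actives have a fitted effect of over 55% in size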
Method in brief: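 In this qHTS format, lymphoblastoid cells in complete medium receive test compound for a day at 37 C before ATP content is quantified by luciferase luminescence. Reported AC50 figures come from standard Hill-equation curve fitting.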

[9] = Cell Viability - LYMP2-019 (AID 973);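 note: 0% = DMSO alone and full effect = 92 µM tetraoctylammonium bromide; nearly all actives have a fitted effect of over 55% in size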
Method in brief: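 AC50 values come from Hill-equation modelling of qHTS concentration-response curves, where viability is measured as luciferase-based ATP luminescence in the lymphoblastoid line after 24 hr compound exposure in complete culture medium.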

[10] = Cell Viability - LYMP2-002 (AID 977);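 note: series mostly up to about 92 µM; compound exposure lasted 24 h at 37 °C; plate controls were DMSO only for no effect and 92 µM tetraoctylammonium bromide for full effect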
Method in brief: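 Human lymphoblastoid cells, 2500/well, complete medium; 5 h 37 C settle; compound 24 h 37 C; CellTiter-Glo, 30 min RT; luminescence. Decrease in ATP = cytotoxicity; AC50 via Hill equation.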

[11] = Cell Viability - LYMP2-006 (AID 978);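 note: series mostly up to about 92 µM; cells exposed to compound for 24 hours; % is set by controls: 0 for no effect and ±100 for the full control effect; nearly all actives have a fitted effect of over 60% in size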
Method in brief: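 Concentration-dependent loss of intracellular ATP in a human lymphoblastoid line after 24 hr treatment at 37 C was measured by CellTiter-Glo luminescence, with AC50 values obtained from standard Hill-equation modelling.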

[12] = Cell Viability - LYMP2-020 (AID 986);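 note: series mostly up to about 92 µM; plate controls were DMSO only for no effect and tetraoctylammonium bromide at 92 µM for full effect; nearly all actives have a fitted effect of over 55% in size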
Method in brief: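 Cells at 2500 per well receive a 24 hr compound exposure at 37 C. Viability is measured as ATP-dependent luciferase luminescence, with AC50 modeled from qHTS concentration-response curves.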

[13] = Cell Viability - LYMP2-022 (AID 987)
Method in brief: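 In this qHTS cytotoxicity screen, compound titrations were incubated 24 hr at 37 C with human lymphoblastoid cells in complete medium. Luciferase-based ATP luminescence provided the viability signal.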

[14] = Cell Viability - LYMP2-024 (AID 988);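 note: plate controls were DMSO only for no effect and 92 µM tetraoctylammonium bromide for full effect; nearly all actives have a fitted effect of over 60% in size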
Method in brief: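 Cells at 2500 per well received compound for 24 hr after a 5 hr settling period. Viability was scored by CellTiter-Glo luminescence, with AC50 from Hill fits.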

[15] = qHTS assay for small molecule antagonists of retinoid X receptor alpha signaling (AID 588546; active = well fitted inhibition curve with a large enough effect in the signal ratio, with a control signal flat, not every such curve was filed as active; the % refers to the signal ratio;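 note: cells stimulated with 9-cis-retinoic acid as agonist; % is set by controls: 0 for no effect and ±100 for the full control effect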); conditions: HEK293T RXRa-UAS-bla, beta-lactamase ratio, antagonist mode; measured here: W530 green channel, cytotoxicity proxy
Method in brief: (§1)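 Beta-lactamase reporter inhibition, read as CCF4 fluorescence ratio (ex 405, em 460/530 nm) after 2 h at RT. HEK293T UAS-bla cells, 2500/well, were stimulated with 9-cis-RA at 500 or 100 nM final alongside test compound for 18 h at 37 C.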

[16] = biological target: Retinoic acid receptor RXR-alpha (Homo sapiens) (UniProt P19793); assay: as above; conditions: HEK293T RXRa-UAS-bla, beta-lactamase ratio, antagonist mode
Retinoic acid receptor RXR-alpha (Homo sapiens), sequence (P19793 whole entry, looked up): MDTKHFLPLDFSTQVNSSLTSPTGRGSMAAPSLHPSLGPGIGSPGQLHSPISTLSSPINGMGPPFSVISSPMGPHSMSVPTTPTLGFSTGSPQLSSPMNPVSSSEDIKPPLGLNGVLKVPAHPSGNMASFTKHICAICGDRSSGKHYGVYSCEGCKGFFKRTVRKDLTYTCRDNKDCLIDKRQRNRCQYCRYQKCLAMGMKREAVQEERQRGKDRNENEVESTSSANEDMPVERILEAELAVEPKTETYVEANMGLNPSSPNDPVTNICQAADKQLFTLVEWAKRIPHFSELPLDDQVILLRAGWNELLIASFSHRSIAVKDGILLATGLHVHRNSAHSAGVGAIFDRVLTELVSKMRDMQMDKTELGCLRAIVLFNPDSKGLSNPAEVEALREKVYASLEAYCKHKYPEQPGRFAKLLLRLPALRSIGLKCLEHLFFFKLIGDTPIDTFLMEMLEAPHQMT
Method in brief: as §1

[17] = biological target: Thyroid hormone receptor beta (Homo sapiens) (UniProt P10828); assay: qHTS assay for small molecule antagonists of thyroid hormone receptor beta signaling (AID 588547; active = well fitted inhibition curve with a large enough effect in the signal ratio, with a control signal flat, not every such curve was filed as active; the % refers to the signal ratio;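 note: cells stimulated with 0.4 nM T3 agonist during compound exposure; series mostly up to about 77 µM; % is set by controls: 0 for no effect and ±100 for the full control effect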); conditions: TR-UAS-bla HEK293, beta-lactamase ratio, antagonist mode, 18 h
Thyroid hormone receptor beta (Homo sapiens), sequence (P10828 whole entry, looked up): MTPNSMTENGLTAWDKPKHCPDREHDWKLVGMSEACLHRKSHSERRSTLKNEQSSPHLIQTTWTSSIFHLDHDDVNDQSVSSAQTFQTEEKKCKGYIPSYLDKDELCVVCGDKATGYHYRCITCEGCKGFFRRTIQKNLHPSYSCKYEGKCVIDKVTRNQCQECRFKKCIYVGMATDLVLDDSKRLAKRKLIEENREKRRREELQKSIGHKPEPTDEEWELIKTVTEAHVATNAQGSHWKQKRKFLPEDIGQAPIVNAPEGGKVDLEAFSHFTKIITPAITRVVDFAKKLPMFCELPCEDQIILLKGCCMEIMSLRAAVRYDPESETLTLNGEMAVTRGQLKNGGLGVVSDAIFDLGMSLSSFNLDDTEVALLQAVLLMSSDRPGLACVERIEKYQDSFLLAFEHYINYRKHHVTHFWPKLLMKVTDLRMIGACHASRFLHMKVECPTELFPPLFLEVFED
Method in brief: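 TR-UAS-bla GripTite HEK293 cells in 2% charcoal/dextran FBS medium; compounds 0.59 nM to 92 uM with T3 at 0.4nM final, 18 h at 37 C. Beta-lactamase read by CCF4 fluorescence (460/530 nm); Hill fits gave IC50 and efficacy.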

[18] = qHTS assay for small molecule disruptors of the mitochondrial membrane potential - 5 hr assay (AID 651755; calls by dose curve; note: nearly all actives have a fitted effect of over 40% in size; note: potency is the fitted concentration of half-maximal effect)
Method in brief: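 Read-out: ratiometric Mito-MPS fluorescence, green monomer (ex 490/em 535) vs red mitochondrial aggregate (ex 540/em 590). HepG2 cells treated 5 hr at 37C before 30 min dye loading.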

[19] = qHTS assay for environmental chemicals that activate the Aryl hydrocarbon Receptor (AhR) signaling pathway (AID 651777); conditions: 1A2-DRE human hepatoma cells, luciferase, 24 h; activation: stronger effect = higher value; note: % of control where 0% means no effect; nearly all actives have a fitted effect of over 15% in size
Method in brief: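 Reporter gene assay: hepatoma cells with DRE/CYP1A2-luciferase, 24 hr compound incubation at 37 C, 5% CO2, luminescence after One-Glo (30 min, RT).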

[20] = biological target: Nuclear receptor subfamily 1 group I member 2 (Rattus norvegicus) (UniProt Q9R1A7); assay: qHTS assay for small molecule activators of the rat pregnane X receptor (rPXR) signaling pathway (AID 651751; call rule not given here; note: 0% is about no effect); conditions: rPXR reporter cells, luciferase (One-Glo), 24 h
Nuclear receptor subfamily 1 group I member 2 (Rattus norvegicus), sequence (Q9R1A7 whole entry, looked up): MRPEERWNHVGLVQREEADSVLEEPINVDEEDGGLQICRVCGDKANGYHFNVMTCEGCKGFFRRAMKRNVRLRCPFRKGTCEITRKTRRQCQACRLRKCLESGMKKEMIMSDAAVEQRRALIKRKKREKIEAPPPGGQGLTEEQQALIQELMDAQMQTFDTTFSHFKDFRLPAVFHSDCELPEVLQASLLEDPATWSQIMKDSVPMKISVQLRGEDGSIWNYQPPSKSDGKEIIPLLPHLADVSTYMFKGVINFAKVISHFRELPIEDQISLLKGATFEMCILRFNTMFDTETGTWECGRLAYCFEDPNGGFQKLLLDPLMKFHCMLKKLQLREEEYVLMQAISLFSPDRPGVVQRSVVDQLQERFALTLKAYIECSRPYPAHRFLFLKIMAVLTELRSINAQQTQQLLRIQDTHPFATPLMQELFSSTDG

CC(C)OCC1CO1 (stereo not drawn)
inactive: Potency [1] | Potency [2] | Potency [3] | Potency [4] | Potency [5] | Potency [6] | Potency [7] | Potency [8] | Potency [9] | Potency [10] | Potency [11] | Potency [12] | Potency [13] | Potency [14] | max response [16] 1.98% | activity change % (negative = inhibition) [17] 8.25% | Potency [18] | activation [19] 0.457% | max response [20] 3.69%
-11.4%: max response [15]

Cc1ccc(N)cc1[N+](=O)[O-]
inactive: Potency [1] | Potency [2] | Potency [3] | Potency [4] | Potency [5] | Potency [6] | Potency [7] | Potency [8] | Potency [9] | Potency [10] | Potency [11] | Potency [12] | Potency [13] | Potency [14] | max response [16] -2.5% | activity change % (negative = inhibition) [17] -24.5% | Potency [18] | activation [19] 0.886% | max response [20] -0.278%
-2.06%: max response [15]

Cc1ccc(C(=O)O)cc1[N+](=O)[O-]
-6.14%: max response [15]
inactive: Potency [1] | Potency [2] | Potency [3] | Potency [4] | Potency [5] | Potency [6] | Potency [7] | Potency [8] | Potency [9] | Potency [10] | Potency [11] | Potency [12] | Potency [13] | Potency [14] | max response [16] 8.29% | activity change % (negative = inhibition) [17] 2.7% | Potency [18] | activation [19] -0.0314% | max response [20] 1.55%

CCCCCCc1ccc(-c2ccc(C#N)cc2)cc1
inactive: Potency [1] | Potency [3] | Potency [4] | Potency [5] | Potency [6] | Potency [7] | Potency [8] | Potency [9] | Potency [10] | Potency [11] | Potency [12] | Potency [13] | Potency [14] | max response [16] -14.6% | activity change % (negative = inhibition) [17] 6.73% | Potency [18] | max response [20] -10.6%
-7.3%: max response [15]

C=CC1CO1 (stereo not drawn)
inactive: Potency [1] | Potency [2] | Potency [3] | Potency [4] | Potency [5] | Potency [6] | Potency [7] | Potency [8] | Potency [9] | Potency [10] | Potency [11] | Potency [12] | Potency [13] | Potency [14] | max response [16] -9.54% | activity change % (negative = inhibition) [17] 4.27% | Potency [18] | activation [19] -0.433% | max response [20] 4.12%
-2.46%: max response [15]

CCCCC(CC)COCCCN (stereo not drawn)
3.99%: max response [15]
inactive: Potency [1] | Potency [2] | Potency [3] | Potency [4] | Potency [5] | Potency [6] | Potency [7] | Potency [8] | Potency [9] | Potency [10] | Potency [11] | Potency [12] | Potency [13] | Potency [14] | max response [16] 10.8% | activity change % (negative = inhibition) [17] 3.53% | activation [19] -0.398% | max response [20] 1.77%

COc1ccc(C(=O)Nc2ccccc2)cc1[N+](=O)[O-]
inactive: Potency [1] | Potency [2] | Potency [3] | Potency [4] | Potency [5] | Potency [6] | Potency [7] | Potency [9] | Potency [10] | Potency [11] | Potency [14] | max response [16] -8.72% | activity change % (negative = inhibition) [17] 2.48%
active: Potency [18] 37.6 µM
-10.5%: max response [15]

CCNC(=S)NCC
-3.33%: max response [15]
inactive: Potency [1] | Potency [2] | Potency [3] | Potency [4] | Potency [5] | Potency [6] | Potency [7] | Potency [8] | Potency [9] | Potency [10] | Potency [11] | Potency [12] | Potency [13] | Potency [14] | max response [16] 14.7% | activity change % (negative = inhibition) [17] -1.42% | Potency [18] | activation [19] 1.67% | max response [20] -0.653%

Nc1cc(C(=O)O)c(O)c(S(=O)(=O)O)c1
inactive: Potency [1] | Potency [2] | Potency [3] | Potency [4] | Potency [5] | Potency [6] | Potency [7] | Potency [8] | Potency [9] | Potency [10] | Potency [11] | Potency [12] | Potency [13] | Potency [14] | max response [16] 3.86% | activity change % (negative = inhibition) [17] -10.1% | Potency [18] | activation [19] -2.49% | max response [20] 1.39%
12.7%: max response [15]

OCC(CO)(CBr)CBr
6.52% and -5.45%: max response [15]
inactive: Potency [1] | Potency [2] | Potency [3] | Potency [4] | Potency [5] | Potency [6] | Potency [7] | Potency [8] | Potency [9] | Potency [10] | Potency [11] | Potency [12] | Potency [13] | Potency [14] | max response [16] 4.02% and -1.76% | activity change % (negative = inhibition) [17] -10.9% and 7.42% | Potency [18] | activation [19] 0.992% and 2.31% | max response [20] 4.89% and 3.86%

O=[N+]([O-])c1ccc(F)cc1F
-4.17%: max response [15]
inactive: Potency [1] | Potency [3] | Potency [4] | Potency [5] | Potency [6] | Potency [7] | Potency [8] | Potency [10] | Potency [11] | max response [16] 10.7% | activity change % (negative = inhibition) [17] 0.277% | Potency [18] | activation [19] 0.688% | max response [20] 0.993%
active: Potency [2] 50.1 µM

CC(=O)OC1CC(C)OC(C)O1 (stereo not drawn)
inactive: Potency [1] | Potency [2] | Potency [3] | Potency [4] | Potency [5] | Potency [6] | Potency [7] | Potency [8] | Potency [9] | Potency [10] | Potency [11] | Potency [12] | Potency [13] | Potency [14] | max response [16] 6% and 5.73% | activity change % (negative = inhibition) [17] -11% and -10.6% | Potency [18] | activation [19] -3.53% and 1.99% | max response [20] -2.44% and 3.14%
1.48% and -10.6%: max response [15]

CC(=O)c1ccc(Cl)c(Cl)c1Cl
-2.76%: max response [15]
inactive: Potency [1] | Potency [2] | Potency [3] | Potency [4] | Potency [5] | Potency [6] | Potency [7] | Potency [8] | Potency [9] | Potency [10] | Potency [11] | Potency [12] | Potency [13] | Potency [14] | max response [16] 5.75% | activity change % (negative = inhibition) [17] -12.3% | Potency [18] | activation [19] -0.636% | max response [20] -2.86%
